Hits are enriched below; roughly 2.8% of the tested compounds scored in any of these assays.
HepG2 tox – kills HepG2 cells in TGF-b inhibitor counter-screen | HepG2 CAGA-GFP viability, ATP luminescence, 18 h | Potency, µM (series often up to 46.1 µM), for inactives: at the highest dose activity change, negative = cytotoxicity, most hits filed as cytotoxic | 0.76% of 410,000 active | AID 588856; note: potency is the fitted concentration of half-maximal effect
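HepG2 CAGA-GFP cells (1000/well, DMEM with 1% FBS) received compound, then TGF-beta at 500 pg/mL final, and were incubated 18 hours at 37 degrees C. Viability was read by CellTiter-Glo luminescence. Media-only wells were set as complete cell-killing and DMSO as no toxicity.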
S2 tox – viability counter-screen for ATXN expression inhibitors | S2 cells (HEK-293 line with an ATXN2-luciferase reporter) viability, CellTiter-Fluor protease fluorescence, 24 h | Potency, µM (series often up to 56.7 µM), actives largely listed as cytotoxic | 0.49% of 400,000 active | AID 651635; note: potency is the fitted concentration of half-maximal effect; nearly all actives have a fitted effect of over 40% in size
ATXN2 expr inh – reduces ATXN2 reporter expression in HEK-293 cells | HEK-293 ATXN2-luciferase reporter, luminescence, 24 h | Potency, µM (titrated, usually from 57 µM), inactives show top-dose activity change, negative = inhibition, hits mostly inhibitors | 0.72% of 360,000 active | AID 1745845; note: potency is the fitted concentration of half-maximal effect; % is set by controls: 0 for no effect and ±100 for the full control effect; nearly all actives have a fitted effect of over 55% in size
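qHTS (up to 57 uM final) was run with 24 h compound exposure of reporter cells at 37 °C. Each well was multiplexed: SteadyGlo luminescence measured ATXN2-luciferase expression after a fluorogenic Gly-Phe-AFC viability readout (25 uM final).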
TGFb inhibitor – TGF-b pathway inhibition | 1.2% of 410,000 active | HepG2 CAGA-GFP TGF-b/SMAD3 reporter, GFP fluorescence, 18 h; TGF-beta stimulated, 500 pg/mL final | Potency, µM (highest dose often 46.1 µM), for inactives: at the top dose activity, negative = inhibition, hits mostly inhibitors; note: potency is the fitted concentration of half-maximal effect; % is set by controls: 0 for no effect and ±100 for the full control effect; nearly all actives have a fitted effect of over 65% in size
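TGF-beta reporter screen: HEPG2 CAGA-GFP, 1% FBS, 500 pg/mL TGF-beta final, 18 h; per-cell GFP summed per well; curves fitted and categorized by class.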
Six1-Eya2 blk – Six1/Eya2 interaction inhibition; Q15475+O00167; AlphaScreen GST-Six1/His-Eya2 binding, biochemical; hits give low values; activity change, % (test concentration not listed); 0.56% of 360,000 active; AID 651725; in the data active = activity change below about -65%; inconclusive = mostly about -30% to -63%; note: % is set by controls: 0 for no effect and ±100 for the full control effect
Target sequence (O00167 whole entry, looked up): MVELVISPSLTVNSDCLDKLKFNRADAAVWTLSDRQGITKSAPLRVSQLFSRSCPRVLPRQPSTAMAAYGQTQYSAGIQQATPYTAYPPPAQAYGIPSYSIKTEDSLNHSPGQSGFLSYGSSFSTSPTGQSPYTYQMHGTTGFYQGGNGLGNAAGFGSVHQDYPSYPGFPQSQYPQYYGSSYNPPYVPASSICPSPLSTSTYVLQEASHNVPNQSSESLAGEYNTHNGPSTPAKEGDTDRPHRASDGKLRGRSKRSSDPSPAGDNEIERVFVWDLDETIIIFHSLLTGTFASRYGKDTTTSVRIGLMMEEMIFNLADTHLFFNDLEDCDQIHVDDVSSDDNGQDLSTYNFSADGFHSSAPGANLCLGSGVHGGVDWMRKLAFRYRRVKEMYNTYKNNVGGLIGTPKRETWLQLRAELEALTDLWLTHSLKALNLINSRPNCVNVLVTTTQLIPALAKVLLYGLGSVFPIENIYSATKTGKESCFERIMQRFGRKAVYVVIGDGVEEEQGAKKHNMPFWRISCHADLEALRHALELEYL
Target sequence (Q15475 whole entry, looked up): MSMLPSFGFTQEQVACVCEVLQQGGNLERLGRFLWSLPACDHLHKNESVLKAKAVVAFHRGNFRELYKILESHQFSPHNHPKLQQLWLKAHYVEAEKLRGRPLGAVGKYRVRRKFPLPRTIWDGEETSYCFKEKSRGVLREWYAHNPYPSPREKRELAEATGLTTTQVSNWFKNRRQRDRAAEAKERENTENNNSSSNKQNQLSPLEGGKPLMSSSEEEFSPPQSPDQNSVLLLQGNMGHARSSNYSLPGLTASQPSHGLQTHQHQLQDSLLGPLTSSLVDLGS
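Compounds are tested against tagged Six1 and Eya2 proteins bridged by glutathione donor and nickel acceptor beads; after a one-hour incubation at 37 °C without light, AlphaScreen emission is recorded.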
CtBP-E1A inh – CtBP/E1A binding inhibition; 0.49% of 340,000 active; activity change, % (test concentration not listed); AID 651724; AlphaScreen GST-E1A/His-CtBP binding, 1536-well; hits give low values; in the data active = activity change below about -65%; inconclusive = mostly about -30% to -63%; note: % is set by controls: 0 for no effect and ±100 for the full control effect
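AlphaScreen with 125 nM GST-E1A and 125 nM His-CtBP (5X stocks) in Tris pH 8.0, 300 mM NaCl, BSA, Tween 20, TCEP. Compounds preincubated 2 h at 37 deg C, then glutathione donor/nickel acceptor beads added for 1 h at 37 deg C in dark.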
* = called active by the depositor; i = inactive; u = inconclusive; x = no result given; [ ] = another dose, or the depositor's remark. Unless noted, calls come from the whole dose curve; as a rule, active = well fitted curve in the direction sought with a large enough effect; inconclusive = small, poorly fitted or top-dose-only effect, or another doubt; inactive = no such curve, though single readings can be large; an effect the other way counts as inactive or inconclusive.

SMILES	HepG2 tox	S2 tox	ATXN2 expr inh	TGFb inhibitor	Six1-Eya2 blk	CtBP-E1A inh
CN=c1scc(-c2ccccc2F)n1/N=C/c1ccc[nH]1	-23.8%	u	3.16µM*	-13.1%	-28.3	-24.2
COc1cc(CN2CCC(C(=O)NC(c3ccc(-c4ccccc4)cc3)c3cnccn3)CC2)cc(OC)c1 (configuration not stated)	22.4µM*	u	u	u	-25.0	-12.2
COc1cccc(/C=N/Nc2ccnc(=O)[nH]2)c1O	-27.5%	i	u	-31.0%	-76.1*	-92.1*
O=C(N/N=C/c1ccc(O)cc1O)/C(=C/c1ccccc1)CCO	-25.7%	u	10µM*	u	-88.6*	-92.0*
C/C(=N\Nc1nc2ccccc2s1)c1ccc(Br)s1	-42.5%	x	-16.7%[11.3 µM]	12.6µM*	-19.2	-7.1
Cc1ccsc1CN1CCc2nnc(CCNC(=O)c3ccc(F)cc3)n2CC1	x	i	x	x	x	x
O=C(Nc1ccc(Nc2ccccc2)cc1)C(Cl)Cl	-76.9%	u	-15.8%	12.6µM*	-11.9	-14.3
Cc1occc1C(=O)NCCN1Cc2ccccc2OC(c2ccccc2F)C1 (configuration not stated)	x	i	x	x	x	x
COc1ccc(NC(=O)C(Cl)=C(Cl)Cl)cn1	4.0%	i	-17.3%	0.5%	1.8	5.4
O=C1CC(O)(C(F)(F)F)Oc2c1ccc1ccccc21 (configuration not stated)	10µM*	i	-12.3%	15.8µM*	3.3	10.7
O=C(CSc1ccccn1)Nc1ccc2c(c1)C(=O)c1ccccc1C2=O	-3.9%	i	5.6%	-1.6%	-14.3	0.0
C=C1CCN(C(C)C(=O)OCc2ccc(C)cc2)S(=O)(=O)c2ccccc21 (configuration not stated)	-28.4%	x	x	2.4%	x	x
Cc1oc(-c2ccccc2NC(=O)c2cccnc2)nc1CNC(=O)C1CCCCCN1C (configuration not stated)	x	i	x	x	x	x
CN(C)c1ccc(C(=O)C(O)c2ccccc2)cc1 (configuration not stated)	-15.5%	i	6.2%	-6.2%	2.5	4.7
O=S(=O)(NCc1nnc2n1CCN(Cc1ccccc1Cl)CC2)c1ccccc1	x	i	x	x	x	x
COC(=O)C1=C(C(=O)OC)SC(=C2C(=S)C(C)(C)N(C(=O)C3CC3)c3ccccc32)S1	-20.6%	i	-27.8%	u	-76.9*	-80.4*
CC(C)(C)c1ccc(Cn2c(Cc3ccccc3)nc3ccccc32)cc1	15.8µM*	u	u	14.1µM*	x	x
O=C(Nc1ccc(Br)cc1)c1ccc(Br)c(S(=O)(=O)Nc2cccnc2)c1	-3.7%	i	-6.9%	-7.7%	u	-65.7*
COc1ccc(/C=N/Nc2snc(SC)c2C#N)cc1OC	1.9%	i	41.6%	27.1%	-17.4	u
Cc1cccc2sc(NNC(=O)c3ccc(S(=O)(=O)N4CCc5ccccc5C4)cc3)nc12	-34.0%	u	u	11.2µM*	0.1	-13.6
O=C(/C=C/c1ccc(Br)cc1)c1ccc(NC2=NCCCS2)cc1	-99.1%	31.6µM*	u	u	-3.4	-26.4
COc1ccccc1-c1nc2cc(C(=O)NC[C@H]3CCc4ccccc4O3)cc(NC(C)=O)c2n1C	x	i	x	x	x	x
O=C1C(=O)c2ccccc2C([O-])=C1[n+]1ccccc1	-2.5%	i	-13.4%	1.8%	-3.4	2.4
Cc1c(C(=O)N2CCCC(c3ccccc3)C2)sc2ncnc(NCCc3ccccn3)c12 (configuration not stated)	x	i	x	x	x	x
O=C(Nc1ccncc1)C1COc2ccccc2O1 (configuration not stated)	1.3%	i	-3.6%	-7.8%	-11.5	1.6
SMILES	HepG2 tox	S2 tox	ATXN2 expr inh	TGFb inhibitor	Six1-Eya2 blk	CtBP-E1A inh
Cc1cnc2ccc3ccccc3c2c1C	-2.3%	x	x	-17.1%	x	x
COc1ccc(CN2CCN(C(C)=O)CC2)cc1OC1CCN(C(=O)c2ccc3[nH]c(C)c(C)c3c2)CC1	x	i	x	x	x	x
O=C(Nc1ccc(N2CCN(c3ccc(C(F)(F)F)cn3)CC2)nc1)c1cccs1	-4.3%	i	u	u	6.3	6.2
COc1ccc(S(=O)(=O)NCCc2csc(-c3ccc(F)cc3)n2)cc1	-14.9%	u	u	u	x	x
CC1(C)CCN2CCC(C)(C)c3c(O)ccc1c32	-17.9%	u	3.16µM*	60.7%	-22.4	-16.6
CC(=O)N(Cc1cccnc1)c1nc2c(C)cccc2s1	-28.3%	x	x	1.7%	x	x
COc1ccccc1C(CCNCc1ccccc1)c1ccc(OC(C)C)cc1 (configuration not stated)	12.6µM*	u	28.2µM*	u	-5.9	-16.8
O=C(CC1(c2cccc(F)c2)CC(=O)N(Cc2cccnc2)C1=O)N1CCCCCCC1 (configuration not stated)	x	i	x	x	x	x
NC(N)=Nc1nc(-c2ccccc2)c2cc(F)ccc2n1	-78.8%	5.62µM*	u	u	-14.8	-11.6
CCCCn1c(NC(=S)Nc2ccccc2)nc2ccccc21	-19.5%	i	-14.3%	12.6µM*	-13.7	-14.7
CCN(CC)c1ccc(NS(=O)(=O)c2ccc(-c3cnc(C4CC4)o3)cc2)c(C)c1	-22.4%	u	u	u	x	x
COc1cc(CNCc2cc3cc(C)ccc3nc2-c2ccc(F)cc2)cc(OC)c1OC	x	i	x	x	x	x
Cc1cc(C(C)(C)C)cc(C)c1S(=O)(=O)N1CC(=O)Nc2ccccc21	12.6µM*	i	-17.3%	u	-10.3	-5.1
Cc1ccccc1NC(=O)CSc1n[nH]c(-c2ccccn2)n1	-33.4%	u	22.4µM*	-17.0%	-91.7*	-93.6*
COC(=O)C1=C(C)N(Cc2ccccc2)C(=NCCc2cccnc2)N[C@H]1c1ccc(Br)cc1	15.8µM*	u	31.6µM*	u	1.6	-9.7
CC1CN(CC(=O)NCC2(N3CCOCC3)CCCC2)Cc2cc(Cl)ccc2O1 (configuration not stated)	x	i	x	x	x	x
CCOc1cc(/C=N/O)ccc1OCc1ccc([N+](=O)[O-])cc1	-9.6%	i	11.1%	9.7%	-5.6	-9.3
COc1cc(NS(=O)(=O)c2ccc(C(=O)O)cc2)c2nc(C)ccc2c1	-14.9%	x	x	-15.9%	x	x
COc1ccc(CCNC(=O)C(=O)NCC(c2ccco2)S(=O)(=O)c2ccc(F)cc2)cc1 (configuration not stated)	0.2%	x	x	27.0%	x	x
